Experimental data from PubChem BioAssay AID1159580 (chemical genetic matrix, 2015).
Out of some 5,500 compounds screened, about 2,000 (36%) were called active. Another 18% or so got no clear call; they are omitted. Cut-off read from the data, not from the text of the source: active = normalized growth mostly below about 0.91 (no sharp cut-off); inconclusive = no clear call, values can overlap the other calls; inactive = mostly above about 0.92. The list shows a part of the results.

Assay: chemical genetic growth profiling, strain panel (AID 1159580);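 note: tested at 20 µM; growth read once vehicle control cultures reached saturation at 30 °C; 1 = growth at the plate median or of vehicle wells; lower values mean less growth of the strain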
Details: growth OD
[1] = S. cerevisiae deletion strains, locus YGR078C, strain PAC10, active compounds read low
[2] = S. cerevisiae deletion strains, locus YJR075W, strain HOC1, active compounds read low
[3] = S. cerevisiae deletion strains, locus YMR307W, strain GAS1, active compounds read low
[4] = S. cerevisiae deletion strains, locus YNL153C, strain GIM3, active compounds read low
[5] = S. cerevisiae deletion strains, locus YNL322C, strain KRE1, active compounds read low
[6] = S. cerevisiae deletion strains, locus YPL241C, strain CIN2, active compounds read low

Measured: normalized growth

CC(C)(Sc1ccc(CCN(CCCCC2CCCCC2)C(=O)NC2CCCCC2)cc1)C(=O)O
inactive: S. cerevisiae deletion strains, locus YAL040C, strain CLN3, active compounds read low 1.06 | S. cerevisiae deletion strains, locus YCL061C, strain MRC1 (second series), active compounds read low 0.994 | S. cerevisiae deletion strains, locus YDR363W, strain ESC2, active compounds read low 1.01 | S. cerevisiae deletion strains, locus YER002W, strain NOP16, active compounds read low 1.01 | [1] 1.03 | [2] 1.01 | [3] 0.994 | [4] 0.986 | S. cerevisiae deletion strains, locus YNL175C, strain NOP13, active compounds read low 1.01 | S. cerevisiae deletion strains, locus YNL197C, strain WHI3, active compounds read low 1.02 | S. cerevisiae deletion strains, locus YNL224C, strain SQS1, active compounds read low 1 | [5] 0.994 | S. cerevisiae deletion strains, locus YOR083W, strain WHI5 (second series), active compounds read low 0.98 | [6] 1

CC(C)(C)S(=O)(=O)/C(C#N)=C/c1ccc(F)cc1F
inactive: S. cerevisiae deletion strains, locus YAL013W, strain DEP1, active compounds read low 0.995 | S. cerevisiae deletion strains, locus YBR229C, strain ROT2, active compounds read low 0.999 | S. cerevisiae deletion strains, locus YDL101C, strain DUN1, active compounds read low 1 | S. cerevisiae deletion strains, locus YDL134C, strain PPH21, active compounds read low 1.01 | S. cerevisiae deletion strains, locus YDR150W, strain NUM1, active compounds read low 0.947 | S. cerevisiae deletion strains, locus YEL061C, strain CIN8, active compounds read low 1.02 | [1] 0.999 | S. cerevisiae deletion strains, locus YHR030C, strain SLT2, active compounds read low 1.08 | S. cerevisiae deletion strains, locus YHR087W, strain rtc3, active compounds read low 1.01 | S. cerevisiae deletion strains, locus YJL187C, strain SWE1, active compounds read low 1 | S. cerevisiae deletion strains, locus YJR043C, strain POL32, active compounds read low 1.01 | [2] 0.987 | S. cerevisiae deletion strains, locus YKL190W, strain CNB1, active compounds read low 1.02 | S. cerevisiae deletion strains, locus YLR039C, strain RIC1, active compounds read low 0.962 | S. cerevisiae deletion strains, locus YLR058C, strain SHM2 (second series), active compounds read low 0.987 | S. cerevisiae deletion strains, locus YLR085C, strain ARP6, active compounds read low 1.06 | S. cerevisiae deletion strains, locus YLR262C, strain YPT6, active compounds read low 0.954 | S. cerevisiae deletion strains, locus YML094W, strain GIM5, active compounds read low 1.03 | S. cerevisiae deletion strains, locus YMR219W, strain ESC1, active compounds read low 0.989 | S. cerevisiae deletion strains, locus YMR263W, strain SAP30, active compounds read low 0.977 | [3] 1.01 | S. cerevisiae deletion strains, locus YNL128W, strain TEP1, active compounds read low 1.01 | [4] 1.01 | S. cerevisiae deletion strains, locus YNL298W, strain CLA4 (second series), active compounds read low 1.03 | [5] 0.994 | S. cerevisiae deletion strains, locus YNR030W, strain Alg12, active compounds read low 1.01 | S. cerevisiae deletion strains, locus YPL055C, strain LGE1, active compounds read low 0.919 | [6] 1.03 | S. cerevisiae deletion strains, locus YPR135W, strain CTF4, active compounds read low 1.05 | S. cerevisiae strains, strain wild type, active compounds read low 1.03
